Experimental data taken from PubChem BioAssay AID1851 (National Center for Advancing Translational Sciences (NCATS), 2009).
Hit rate of the full screen: of about 16,000 compounds, about 2,600 (16%) were called active. Roughly 20% stayed inconclusive and do not appear here. Calls follow the shape of the dose curve; as a rule, active = well fitted curve in the direction sought with a large enough effect; inconclusive = small, poorly fitted or top-dose-only effect, or effect the other way; inactive = no such curve, though single readings can be large or run the other way. Not all results are given here.

biological target: Cytochrome P450 2D6 (Homo sapiens) (UniProt P10635); test: Cytochrome panel assay with activity outcomes; details: recombinant CYP, pro-luciferin dealkylation, luminescence, p450-cyp2d6; series mostly up to 57.1 µM; activity, negative = inhibition: at the top concentration
% is scaled to controls: 0 for no effect and ±100 for the full control effect.

Cytochrome P450 2D6 (Homo sapiens), sequence (P10635 whole entry, looked up): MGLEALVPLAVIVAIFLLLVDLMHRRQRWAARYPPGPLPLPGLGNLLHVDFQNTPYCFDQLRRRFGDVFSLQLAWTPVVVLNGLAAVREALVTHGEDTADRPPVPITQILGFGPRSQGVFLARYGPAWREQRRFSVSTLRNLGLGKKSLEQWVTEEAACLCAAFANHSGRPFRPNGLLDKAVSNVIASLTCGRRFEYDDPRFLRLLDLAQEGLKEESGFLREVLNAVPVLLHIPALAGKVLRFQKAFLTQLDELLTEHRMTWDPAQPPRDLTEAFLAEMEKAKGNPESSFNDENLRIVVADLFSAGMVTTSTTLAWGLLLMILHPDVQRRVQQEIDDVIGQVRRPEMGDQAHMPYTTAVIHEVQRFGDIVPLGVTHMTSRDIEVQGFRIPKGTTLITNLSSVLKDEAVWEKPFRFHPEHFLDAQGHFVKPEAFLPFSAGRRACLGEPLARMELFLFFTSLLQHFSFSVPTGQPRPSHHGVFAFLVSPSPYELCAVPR

activity, negative = inhibition, inactive:
CS(=O)(=O)Nc1cccc(-c2ccc3ncnc(N4CCNCC4)c3c2)c1 3%
COc1ncc2nc(CCc3ccccc3)c(=O)n(CCc3ccccc3)c2n1 -5.83%
CN(C)[C@H]1C(=O)C(C(=O)NCN2CCCC2)=C(O)[C@]2(O)C(=O)C3=C(O)c4c(O)cccc4[C@@](C)(O)[C@H]3C[C@@H]12 -6.78% [at 25.6 µM]
CCCC(=O)NC(Nc1ccccc1F)C(Cl)(Cl)Cl (centres undefined) -14.8%
CC(=O)N1CCC[C@@]2(CCN(c3ccccc3)C2)C1 -6.82%
CCCCC[C@H](CC(=O)NO)C(=O)N[C@@H](C(=O)N1CCC[C@H]1CO)C(C)C -6.29%
C[C@](N)(Cc1ccc(O)c(O)c1)C(=O)O -0.0132%
Cc1c(Br)c([N+](=O)[O-])nn1C(C)C(=O)Nc1nccs1 (centres undefined) -25.7%
COc1cccc(Cn2c(=O)c(-c3cccc(C#N)c3)nc3cnc(Nc4ccccc4)nc32)c1 0.752%
CCC(=O)Nc1cccc(C(=O)/C=C/c2ccccc2)c1 -16.4%
O=c1[nH]cc(CS(=O)(=O)Cc2c[nH]c(=O)[nH]c2=O)c(=O)[nH]1 -1.45% [at 11.4 µM]
O=C(CC1C(=O)NCCN1C(=S)Nc1ccccc1)Nc1ccc2c(c1)OCCO2 (centres undefined) 4.52%
CC(C)(C)N(NC(=O)c1ccccc1)C(=O)c1cccc(C(=O)N(NC(=O)c2ccccc2)C(C)(C)C)c1 -27.5%
CCOc1ccc2nc3cc(N=Nc4ccc(N)nc4N)ccc3c(N)c2c1 -4.78% [at 11.4 µM]
Cc1cccc(/C=N\Nc2cn[nH]c(=O)c2Cl)c1 -13%
CCCC[C@@H]1C[C@H]1C(NC(=O)c1cccs1)c1ccc(Cl)cc1 (some centres undefined) 3.97%
O=c1cnc2cnc(N3CCOCC3)nc2n1C1CC1 3.75%
Cc1ccc(C)c(NC(=O)C2CC(O)CN2C(=O)OC(C)(C)C)c1 (centres undefined) 4.88%
COc1ccc(OC)c(NC(=O)CSCc2cnn(-c3ccccc3)c2-n2cccc2)c1 -26.4%
O=C(c1ccccc1)N(Cc1ccco1)C1CCS(=O)(=O)C1 (centres undefined) 0.77%
CO[C@H]1COC(=O)C/C=C\[C@H](C)[C@@H](NS(=O)(=O)c2ccc(C)cc2)COC(=O)C/C=C\[C@@H]1C 3.82% [at 11.4 µM]
O=C(O)CN=C1NC2(CCCC2)Cc2ccccc21 6.94%
CCn1c(=O)[nH]c2ccccc2c1=O -1.92%
O=C(NC12CC3CC(CC(C3)C1)C2)N1CCN(c2nc(-c3ccccc3)cs2)CC1 3.04%
Cc1ccc(S(=O)(=O)N(CC(=O)N2CCN(c3ccc(F)cc3)CC2)C2CCCCC2)cc1 -7.36%
Cc1cc2nc(C3CCCN(C(=S)Nc4ccccc4)C3)[nH]c2cc1C (centres undefined) -7.35%
CCN(CC)c1ccc(NC(=O)c2cccc(F)c2)c(C)c1 -21.3%
CCC(C)(C(=O)NC1CCCC1)N(Cc1ccco1)C(=O)c1ccccn1 (centres undefined) 17.4%
CCN(CC)C(=O)C1=C(C)NC(=S)NC1c1cn(-c2ccccc2)nc1-c1ccc(Cl)cc1 (centres undefined) -7.39%
CC(C)C(C(=O)O)N1C(=O)/C(=C/C=C/c2ccco2)SC1=S (centres undefined) 8.03%
CCn1c(O)c(/C=N/N=C2CCCC2)c2ccc(C3=NNC(=O)CC3)cc21 7.62%
O=S(=O)(c1ccccc1)N1CCC2(CCCN(Cc3nccs3)C2)CC1 12%
CC(C)CC(c1nnnn1C(C)C)N1CCN(c2ccccc2)CC1 (centres undefined) 2.41%
O=C(c1ccc2ncsc2c1)N1CCN(c2ccc(O)cc2)CC1 4.08%
O=C(O)/C=C\c1cnc[nH]1 -4.82%
C#CCCCO/N=C1/C[C@@H](O)[C@@H](O)[C@@H]2[C@@H]3C(=O)N(CCC(=O)OCC)C(=O)[C@H]3CC[C@@H]12 -5.32% [at 11.4 µM]
CCCc1nc(SCC(=O)NNC(=O)C2CCCCC2)c2ccccc2n1 7.9%
COc1ccc(-n2c(=O)c(-c3cc(F)cc(F)c3)nc3cnc(N4CCNCC4)nc32)cc1 9.29%
Nc1nc(N)nc(CCCc2nc(N)nc(N)n2)n1 19.1% [at 11.4 µM]
CC(C)(C)c1cc2c(O)c(c1)Cc1cc(C(C)(C)C)cc(c1O)Cc1cc(C(C)(C)C)cc(c1O)Cc1cc(C(C)(C)C)cc(c1O)Cc1cc(C(C)(C)C)cc(c1O)Cc1cc(C(C)(C)C)cc(c1O)Cc1cc(C(C)(C)C)cc(c1O)Cc1cc(C(C)(C)C)cc(c1O)C2 12.2% [at 11.4 µM]
CCCCNC(=O)CCC(=O)Nc1ccc2nc(N3CCOCC3)cc(C)c2c1 0.308%
CCOc1ccccc1NC(=O)C(=O)NCC1CCCN1CC (centres undefined) -13.6%
COCCNc1ccnc(-c2c(C)noc2C)n1 4.32%
O=[N+]([O-])c1ccc(CSCc2ccc(Cl)cc2)cc1 -20.5% [at 11.4 µM]
CCOc1cc(CNc2ccc(OC)cc2)cc(Br)c1OCC(=O)NC(C)(C)C -20.5%
COc1cc(CN2CCCCC2)cc2cc(C(=O)O)c(=O)oc12 4.16% [at 11.4 µM]
C[N@+]1(CCC(=O)c2ccccc2)CC[C@H]2CC[C@H](C2)C1 10.5% [at 11.4 µM]
CO[C@@H]1COC(=O)C/C=C\[C@H](C)[C@H](OC)COC(=O)[C@H]2CCCN2C(=O)C/C=C\[C@H]1C 6.57% [at 11.4 µM]
Nc1ncnc2c1ncn2[C@H]1O[C@@H](C(=O)O)[C@@H](O)[C@H]1O 2.66% [at 11.4 µM]
CC(C)=NO[C@@H](C)c1cc(-c2c(C)cc(C)cc2C)no1 -6.21% [at 11.4 µM]
CC(=O)N[C@H](Cc1ccc(O)cc1)C(=O)O -3.43% [at 11.4 µM]
CC(C)(SCc1ccccc1)[C@H](N)C(=O)O 1.44% [at 11.4 µM]
Cn1cnc([N+](=O)[O-])c1Sc1nc(N)nc2c1ncn2[C@H]1C[C@H](O)[C@@H](CO)O1 4.56% [at 11.4 µM]
O=C(C[C@@H](c1ccccc1)N1CCCCC1)c1ccccc1 -19.2% [at 11.4 µM]
O=S(=O)(C[C@H](O)C(Cl)(Cl)Cl)NNc1ccccc1 17.4% [at 11.4 µM]
Cc1cnn(-c2cc(N/N=C/c3ccccc3)ncn2)c1 6.87%
CCc1ccc2c(c1)c(N=NC1=NC(=O)CS1)c(O)n2CC 1.76%
CS(=O)(=O)Nc1cccc(-c2ccc3ncnc(NC4CCNCC4)c3c2)c1 -5.14%
Cc1cc(C)n(-c2nc(NC(C)C)nc(NC(C)C)n2)n1 1.57%
CCOc1ccc(NC(=O)c2nnn(CC(=O)Nc3ccccc3OC)c2N)cc1 -6.24%
O=c1c(-c2ccc(Cl)cc2)nc2cnc(N3CCOCC3)nc2n1CCc1ccccc1 3.89%
COCCn1c(=O)c(-c2ccccc2)nc2cnc(OC)nc21 -10.7%
C/C(CC(=O)NCc1ccco1)=N\NC(=O)Cc1ccc(Cl)cc1 -4.76%
ClC(Cl)(Cl)C(N1CCN(c2ccccc2)CC1)N1CCN(c2ccccc2)CC1 4.26% [at 11.4 µM]
CCn1c(C)[n+](CCCS(=O)(=O)[O-])c2cc(Cl)c(Cl)cc21 2.13%
COCCNC(=O)CSc1nc2ccc(N3CCOCC3)cc2c(=O)n1Cc1ccc(OC)cc1 -6.47%
COc1cc(Br)c(C(C)NC(=O)c2cccc(Br)c2)cc1OC (centres undefined) -16.8%
COc1ccc(S(=O)(=O)N(C)CC(=O)NCc2ccco2)cc1 -21.7%
CCOC(=O)N/N=C1/C[C@@H](O)[C@@H](O)[C@@H]2[C@@H]3C(=O)N(C(C)(C)C)C(=O)[C@H]3CC[C@@H]12 -10.6% [at 11.4 µM]
Cc1cc(C)c(S(=O)(=O)N2CCCCC2)c(C)c1N(C)S(=O)(=O)c1ccccc1 -13.5%
CCCCCCCCC(=O)N/N=C/c1ccccn1 -37.8%
Clc1ccc(Cl)c(OCc2cc(-c3ccccc3Cl)on2)c1 8.16%
COc1cccc(Cn2c(NCc3cccnc3)nc3c2c(=O)n(C)c(=O)n3C)c1 -24.9%

AC50, active:
CN(C)c1ccc(-c2nc(NCc3cccnc3)c3ccccc3n2)cc1 7.94 µM
CS(=O)(=O)Nc1cccc(-c2nc(NCc3cccs3)c3ccccc3n2)c1 10 µM
COc1ccccc1CNc1ncncc1-c1ccccc1OC 10 µM
COc1cccc(-c2nccc(NCc3cccs3)n2)c1 0.316 µM
Clc1ccccc1CSc1nnc(-c2ccncc2)o1 2 µM
CCc1cc2c(nc1CC)CCN(CC/C(C)=N/O[C@@H](C)CN1CCCc3nc(C)c(C)cc31)C2 3.98 µM
Cc1nc(-c2cccnc2)sc1C(=O)Nc1ccc(Cl)cc1 15.8 µM
COc1cccc(-n2ccnc2SCC(=O)Nc2nccs2)c1 12.6 µM
CCCCCCCCCCCC1=C(O)C(=O)C=C(O)C1=O 2 µM
Cc1cccc(CNc2nc(-c3ccoc3)nc3ccccc23)c1 10 µM
COc1ccc(CNc2nc3ccccc3n2Cc2ccccc2)cc1OC 0.794 µM
COC(=O)N1CCC2(CCCN(Cc3ccccc3)C2)CC1 10 µM
Cc1ccc(S(=O)(=O)NCC(=O)N(CC(=O)NCc2ccco2)Cc2cccs2)cc1 3.98 µM
Cc1cc2cc(C)c3nnc(SCC(=O)NCc4ccc5c(c4)OCO5)n3c2cc1C 17.8 µM
COc1cccc2c1[C@@H]1CN(CCCCn3c(=O)[nH]c4c(sc5ncc(-c6ccccc6)nc54)c3=O)C[C@H]1CO2 31.6 µM

AC50, inactive:
Cc1cccc(NC(=O)C23CCC(C)(C2Br)C3(C)C)c1 (centres undefined)
